# Measured values published in PubChem BioAssay.
# Values without a mark were called inactive. Calls of active or inactive are those of the source.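 The calls were made as follows, unless noted: active = mean inhibition over 43.08%, the solvent-only control mean plus 3 SD; inactive = the rest.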
# What was measured:
# [1] = target: Nuclear receptor coactivator 3 (Homo sapiens) (UniProt Q9Y6Q9); assay: NCOA3 GAL4-fusion reporter inhibition – cell-based, luminescence, quadruplicate, confirmation (AID 588792); settings: HEK293 GAL4-SRC3 luciferase reporter, at 3.6 µM, active compounds read high;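 also: 0% = DMSO treated cells and 100% = gossypol at 36 µM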
# Sequence of Nuclear receptor coactivator 3 (Homo sapiens) (Q9Y6Q9 whole entry, looked up, the tested form may be a part): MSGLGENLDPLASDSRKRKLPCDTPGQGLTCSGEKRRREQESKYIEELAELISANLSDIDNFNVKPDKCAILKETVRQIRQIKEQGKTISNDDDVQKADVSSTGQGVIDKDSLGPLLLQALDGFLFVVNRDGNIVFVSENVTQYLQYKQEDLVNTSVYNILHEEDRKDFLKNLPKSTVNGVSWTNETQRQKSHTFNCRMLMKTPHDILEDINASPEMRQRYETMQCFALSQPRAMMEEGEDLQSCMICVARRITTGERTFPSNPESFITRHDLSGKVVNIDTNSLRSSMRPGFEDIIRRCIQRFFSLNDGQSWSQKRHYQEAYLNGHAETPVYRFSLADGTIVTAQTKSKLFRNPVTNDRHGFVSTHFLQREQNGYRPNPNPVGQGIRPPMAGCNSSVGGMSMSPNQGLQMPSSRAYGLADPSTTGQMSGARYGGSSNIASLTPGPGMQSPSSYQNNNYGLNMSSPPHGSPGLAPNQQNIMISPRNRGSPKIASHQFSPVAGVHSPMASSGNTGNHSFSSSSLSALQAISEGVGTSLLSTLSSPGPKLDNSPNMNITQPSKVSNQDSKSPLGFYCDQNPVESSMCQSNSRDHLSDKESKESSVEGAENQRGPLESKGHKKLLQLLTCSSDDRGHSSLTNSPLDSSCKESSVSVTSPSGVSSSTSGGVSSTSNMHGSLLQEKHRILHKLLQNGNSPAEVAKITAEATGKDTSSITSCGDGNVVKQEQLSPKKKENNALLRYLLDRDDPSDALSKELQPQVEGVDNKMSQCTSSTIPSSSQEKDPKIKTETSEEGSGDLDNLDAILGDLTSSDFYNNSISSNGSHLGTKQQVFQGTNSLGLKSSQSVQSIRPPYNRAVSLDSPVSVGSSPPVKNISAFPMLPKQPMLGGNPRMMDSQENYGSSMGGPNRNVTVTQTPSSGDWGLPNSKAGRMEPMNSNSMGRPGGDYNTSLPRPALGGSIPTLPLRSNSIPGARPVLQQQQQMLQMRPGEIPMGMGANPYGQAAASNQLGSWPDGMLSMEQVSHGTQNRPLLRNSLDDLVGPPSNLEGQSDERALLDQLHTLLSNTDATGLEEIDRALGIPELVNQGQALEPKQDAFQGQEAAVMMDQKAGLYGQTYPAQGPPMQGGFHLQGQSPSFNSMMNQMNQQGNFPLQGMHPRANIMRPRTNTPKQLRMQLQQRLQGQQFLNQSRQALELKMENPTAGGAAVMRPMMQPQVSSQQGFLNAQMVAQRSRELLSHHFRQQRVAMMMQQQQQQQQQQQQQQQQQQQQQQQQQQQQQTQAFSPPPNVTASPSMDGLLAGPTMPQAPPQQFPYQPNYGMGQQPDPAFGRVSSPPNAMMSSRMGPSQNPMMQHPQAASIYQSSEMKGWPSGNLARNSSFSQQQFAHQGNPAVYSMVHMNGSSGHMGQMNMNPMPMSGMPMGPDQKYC
# [2] = tested on: transactivating tegument protein VP16 (Human herpesvirus 1), Gal4-VP16 luciferase reporter; assay: repression of VP16-driven luciferase reporter – cell-based, luminescence, high throughput, counter-screen for SRC3 inhibitor project (AID 588794; in the data active = inhibition above about 30%); settings: mammalian cells, at 3.6 µM, active compounds read high
SMILES,inhibition [1],inhibition [2]
Cc1nc(NCc2ccccn2)c2ccccc2n1,-6.68%,13.9%
O=C(Cc1ccccc1)N/N=C/c1cc(Br)cc(Cl)c1O,19.8%,16.4%
Nc1nc(NCc2ccco2)nc(N2CCCCCC2)c1[N+](=O)[O-],-0.71%,18%
Cc1cccc(C)c1NC(=O)c1ccc(-c2ccc(Cl)cc2Cl)o1,28.4%,23%
CS(=O)c1nc(-c2ccc(Br)cc2)cc(-c2ccccc2)c1C#N (stereo not given),43.9% (active),26.6%
CC1CN(Cc2ccccc2)c2nc3c(c(=O)n(CC(N)=O)c(=O)n3C)n2C1 (stereo not given),0.26%,-4.77%
COc1ccc(-c2ncncc2-c2ccc(Cl)cc2)c(O)c1,25.1%,22.8%
CC(=O)c1c(C)n(-c2ccc(Br)cc2)c2ccc(O)cc12,53.3% (active),30.8% (active)
O=[N+]([O-])c1cc(S(=O)(=O)NCCN2CCOCC2)ccc1Sc1nnnn1-c1ccccc1,12.9%,-10.3%
CC(C)(C)CNC(=O)[C@]1(C)CCC[C@@]2(C)C3CC[C@@]4(C)C[C@]3(CCC21)CC4=O (stereo not given in full),9.18%,17.9%
COc1ccc(-c2nc(CSCC(=O)NCc3ccco3)c(C)o2)cc1,42.1%,-11.2%
CCN(CC)c1ccc(Nc2nc(N3CCOCC3)c3ccccc3n2)cc1,4.45%,20.2%
Cc1ccc(S(=O)(=O)NCc2ccc(C(=O)N3CCN(c4ccc([N+](=O)[O-])cc4)CC3)cc2)cc1,17%,36.9% (active)
O=C(Nc1ccc2c(c1)CCC2)C1CCN(c2c3c(nc4ncnn24)CCC3)CC1,13.5%,13.2%
C#CCN(C[C@@H]1[C@@H](OC(=O)NCc2ccccc2F)[C@@H](OC(=O)NCc2ccccc2F)Cn2c(=O)ccc(=O)n21)S(=O)(=O)c1ccc(C)cc1,-2.92%,24.2%
COc1ccc(C)cc1NS(=O)(=O)c1ccc(NC(=O)CN(c2cc([N+](=O)[O-])ccc2C)S(C)(=O)=O)cc1,58.6% (active),-20%
CCC(=O)N1CCN(c2ccnc3cc(Cl)ccc23)CC1,29.1%,9.02%
O=[N+]([O-])c1ccc(S(=O)(=O)CC2CSc3nc4ccccc4n32)cc1 (stereo not given),15.6%,18.6%
C[C@H](NC(=O)Nc1ccccc1F)C(=O)O,5.66%,3.39%
Cc1ccc(-n2cccn2)c(CN2CCCC(C(=O)c3sccc3C)C2)c1 (stereo not given),18.9%,32.1% (active)
Cc1ccc(S(=O)(=O)NCC(=O)N(c2ccccc2)C(C(=O)NCc2ccccc2)c2ccco2)cc1 (stereo not given),-2.76%,4.99%
COc1ccc(CN2C(=O)c3cccnc3C2=O)cc1S(=O)(=O)NCc1ccccc1,8.01%,-6.65%
COC(=O)c1c(NC(=O)c2ccccc2)sc(C(N)=O)c1C,26.7%,55.4% (active)
CCc1ccc(CN(C)C(=O)c2cc(COc3cccc4cnccc34)on2)cc1,18.4%,33.7% (active)

SMILES,inhibition [1],inhibition [2]
CCCN1CCN(C2CCCCC2NS(=O)(=O)c2ccccc2)CC1 (stereo not given),-7.15%,-2.22%
CCOC(=O)CN(C(=O)COc1nc(C)cc(C)c1C#N)c1ccc(Cl)cc1,4.25%,1.1%
NC(=S)N/N=C\c1c(OCc2ccccc2Cl)ccc2ccccc12,18.1%,27.6%
CC(=O)c1c(O)cc2c3c1OC(C)(C)C1CCC(C)(CC31)O2 (stereo not given),46.2% (active),30.9% (active)
Cc1cccc(NC(=O)c2cc(-c3cccnc3)nc3c(C)cccc23)n1,7.37%,1.11%
Cc1ccc(N=Nc2ccc3ccccc3c2O)cc1,30.8%,17.5%
Nc1cccc2c1C(=O)N(C(=O)c1cccc(S(=O)(=O)N3CCCCCC3)c1)C2=O,1.95%,-5.22%
NC(=S)NN=C(Cc1ccccc1)Cc1ccccc1,22.4%,15.6%
COc1ccc(CCNC(=O)C2CCCN(S(C)(=O)=O)C2)cc1OC (stereo not given),-14%,-3.27%
O=C(NCc1cccs1)C1CCN(S(=O)(=O)c2ccccc2F)CC1,0.65%,-0.48%
COc1ccccc1OCC(=O)N/N=C/c1c(O)ccc2ccccc12,12.8%,22.8%
COc1ccc(C(=O)/C=C/c2cc(OC)c(O)c(OC)c2)c(F)c1,26.6%,17.7%
Clc1ccc(C[n+]2cc(-c3ccccc3)n3c2CCCCC3)c(Cl)c1,22.4%,46.7% (active)
CCCCCCSc1ccc([C@H]2N[C@@](CC(C)C)(C(=O)OC)[C@H]3C(=O)N(C)C(=O)[C@@H]23)cc1OC,4.49%,-10.5%
O=C(C1CCC1)N1CCN(c2ccnc3cc(Cl)ccc23)CC1,17%,6.97%
Cc1cc(C)n(-c2ccc(C(=O)Nc3cccc(S(=O)(=O)N(C)C)c3)cc2)n1,-2.01%,18.6%
O=C(CCN1CCOCC1)N/N=C/c1cc(Br)cc(Br)c1O,13.6%,7.46%
Cc1cc(C=C2C(=O)c3ccccc3C2=O)c(C)n1-c1ccccc1,67.5% (active),43.2% (active)
CC12CN3CC(C)(CN(C1)C3c1ccccc1F)C2 (stereo not given),2.53%,4.18%
CCn1nc(C(=O)OCC(=O)c2ccc3c(c2)OCCO3)c2ccccc2c1=O,-13.9%,-5.51%
CCc1cccc(CC)c1NC(=O)CSc1nc2ccc(N3C(=O)C4C(C3=O)[C@H]3C=C[C@@H]4C3)cc2s1 (stereo not given in full),1.87%,10.2%
C#CC(=O)N(c1cc(OC)ccc1OC)C(C(=O)NC1CCCC1)c1cccs1 (stereo not given),49.7% (active),7.33%
O=C(NNC(=S)NCc1ccccc1)c1ccc2c(c1)OCO2,-11.1%,-11.7%
COC(=O)COc1cccc(NC(=O)c2cccs2)c1,-1.66%,-12.7%

SMILES,inhibition [1],inhibition [2]
COc1ccc(-c2cc(C(=O)NNC(=S)NC(=O)c3c(-c4ccccc4)noc3C)[nH]n2)cc1,6.16%,-3.86%
Cc1ccc(C)c(S(=O)(=O)N2CCCCC2CCNC(=O)C(=O)NCc2ccncc2)c1 (stereo not given),0.55%,7.08%
COc1ccc(Nc2nc(-c3ccccc3)nc3ccccc23)cc1S(=O)(=O)N1CCOCC1,7.91%,1.3%
CC(C)OP(=O)(OC(C)C)/C(C=O)=N\Nc1ccc([N+](=O)[O-])cc1,7.9%,2.13%
C=C(C)COc1ccc(-c2[nH]ncc2-c2ccc(OC)cc2)c(O)c1,7.89%,14.5%
O=C1C=CC(=O)N1CCNc1ncc(C(F)(F)F)cc1Cl,7.05%,-14.1%
CCSc1ccccc1C(=O)NCc1ccc2c(c1)OCO2,1.07%,-10.1%
C=CCSc1nsc(NC(=O)Nc2ccc(F)cc2)n1,-4.43%,-4.12%
COc1ccc(OCc2nn3c(-c4ccco4)nnc3s2)cc1,-8.03%,-4.08%
COc1ccc(NC(=O)N(C)C[C@H]2Oc3c(NC(=O)Nc4ccc(C(F)(F)F)cc4)cccc3C(=O)N([C@H](C)CO)C[C@@H]2C)cc1,10.2%,-6.34%
COc1cc(C=CC(=O)c2ccccc2)cc(OC)c1OC,28.4%,30.1% (active)
COc1ccc2c(c1)-c1c(ssc1=S)C(C)(C)N2S(=O)(=O)c1ccc(C)cc1,2.95%,13.9%
CN1/C(=C\C(=O)C[n+]2cccc(Br)c2)C(C)(C)c2ccccc21,25.3%,21.2%
COc1ccc(CCNC(=O)COc2ccc(N(C)S(=O)(=O)c3ccc(Cl)cc3)cc2)cc1,10.9%,20.2%
CCN(c1ccccc1)S(=O)(=O)c1ccc(C(=O)Nc2nnc(-c3ccco3)o2)cc1,8.7%,9.19%
COc1ccc(OC)c(NC(=O)c2cccc(N3C(=O)C4C5C=CC(C6CC56)C4C3=O)c2)c1 (stereo not given),-11.6%,7.26%
Cc1ccc(N/C(N)=N/c2nc(C)cc(C)n2)cc1,-9.39%,-6.71%
CC1=[N+]([O-])C(C)(C)CC(C)(C)c2ccccc21,3.29%,6.25%
Cc1ccc2c(c1)/C(=C/c1ccc(F)cc1)C(=O)N2,7.93%,-3.06%
Cn1ncc2c(O/N=C(\N)c3ccc(C(F)(F)F)cc3)ncnc21,-12.9%,1.06%
COc1ccc2c(O)c(-c3c(C)cc(C)cc3C)c(=O)[nH]c2c1,-14.3%,-6.8%
COc1cccc(/C=N/NC(=O)C(C)n2nc(C)c([N+](=O)[O-])c2C)c1O (stereo not given),10.2%,27.4%
